Compounds with a hit are over-represented: about 2.2% of the library has one in this group of screens.
IEC-6 tox – cytotoxicity in IEC-6 intestinal epithelial cells, primary screen, cytotoxicity control for KLF5 inhibitor project, cell-based, luminescence; IEC-6 cytotoxicity, luminescence viability; inhibition, % at 5 µM; 0.78% of 290,000 active; AID 1825, 2009; in the data active means inhibition above about 22%;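 further: 0% = plate median of test compound wells and 100% = cytotoxic reference compound wells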
BaF3 parental – parental Ba/F3 cell viability inhibition, counter-screen for JAK2V617F inhibitor project, murine pro-B, CellTiter-Glo luminescence; CellTiter-Glo ATP luminescence; inhibition, % at 5.6 µM; 1.1% of 220,000 active;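 active means inhibition above a per-campaign cutoff, the mean inhibition of all tested compounds plus 3 SD, cut at about 27% in these data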;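 further: 0% = DMSO wells and 100% = JAK Inhibitor I control wells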
aSyn UTR inh – MLPCN primary screen, SNCA 5' untranslated region | alpha-synuclein 5'UTR reporter, inhibitor activity | inhibition, % (tested at 7.5 µM) | 0.82% of 300,000 active | AID 1813, 2009; in the data active means inhibition above about 60%;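 further: H4 neuroglioblastoma cells stably carrying SNCA 5'UTR luciferase fusion; 0% = DMSO wells and 100% = positive control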
Ba/F3 V617F tox – reduced viability of JAK2V617F-dependent Ba/F3 cells, primary screen, JAK2V617F inhibitor project, cell-based, Ba/F3 EpoR-JAK2V617F, luminescence. 1.1% of 220,000 active. ATP luminescence. inhibition, % at 5.6 µM. AID 1446, 2008;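 active means inhibition above the campaign mean plus 3 SD over all tested compounds, cut at about 24% in these data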;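 further: cytokine-independent growth of Ba/F3 cells driven by EpoR plus mutant JAK2; 0% = DMSO-treated cells and 100% = JAK inhibitor I control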
APP transl inh – inhibitors of APP translation via 5'UTR reporter, primary screen, APP 5'UTR luciferase, SH-SY5Y cells; SH-SY5Y APP 5'UTR-luciferase reporter, luminescence; inhibition, % at 2 µM; 0.82% of 190,000 active; AID 1285, 2008;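 active means inhibition above a set limit, derived from the sample mean plus 3 SD, cut at about 45% in these data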
KLF5 inh – KLF5 expression inhibitors, primary screen, DLD-1 cells, luminescence; 0.23% of 290,000 active; inhibition, % at 5 µM; DLD-1 KLF5 promoter-luciferase reporter;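 active means inhibition above a per-plate limit of that plate's mean compound inhibition plus 3 SD, cut at about 60% in these data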;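 further: 0% = DMSO wells and 100% = LY294002 at 200 µM; higher means less KLF5 promoter-driven luciferase light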
Active calls of the source: *; x = not tested or not shown.

SMILES | IEC-6 tox | BaF3 parental | aSyn UTR inh | Ba/F3 V617F tox | APP transl inh | KLF5 inh
Cc1cccc(NC(=S)/N=C(\N)Nc2nc(C)c3ccc(C)cc3n2)c1 | 4.6 | 39.0* | -15.2 | 34.5* | -23.7 | -110.5
O=S(=O)(Nc1cccc(S(=O)(=O)N2CCOCC2)c1)c1cccs1 | -4.5 | x | -0.5 | x | x | -8.2
COc1cccc2sc(Nc3nnc(-c4ccccc4Cl)o3)nc12 | 3.1 | 85.1* | 66.3* | 82.1* | 84.7* | -18.9
CCOc1ccc(-n2c(SCC(=O)Nc3ccc(Br)cc3)nc3n[nH]c(C)c3c2=N)cc1 | 5.4 | 5.3 | 81.5* | 2.1 | 15.5 | 0.2
CC(C)C[C@H](NC(=O)N1CC(=O)Nc2ccccc21)C(=O)N[C@@H](Cc1ccccc1)C(=O)O | -2.3 | x | 32.0 | x | x | -3.9
O=C(NNC(=O)c1ccc(S(=O)(=O)N2CCCCC2)cc1)c1ccc(F)cc1 | 1.1 | x | 14.4 | x | x | -8.3
Cc1cccc2cc(CN(CC3CCCO3)C(=O)c3ccco3)c(=O)[nH]c12 (configuration not stated) | -3.4 | 3.8 | 22.8 | -0.8 | 0.8 | 2.7
FC(F)Sc1ccc(-n2c(-c3ccc(Cl)cc3)c[n+]3c2CCC3)cc1 | 1.0 | 44.3* | -3.6 | 23.9* | 2.3 | 0.3
COc1ccccc1NC(=O)c1cc([N+](=O)[O-])ccc1N1CCOCC1 | -3.0 | x | 16.0 | x | x | 13.3
CCCC[n+]1c2ccccc2cc2ccccc21 | -4.6 | x | -1.0 | x | x | -26.0
CCCCOc1ccc(CN2CCSCC2)cc1 | -5.8 | x | -34.7 | x | x | -54.8
Cc1ccc(-n2ncc3c(NCCCN4CCCC4=O)ncnc32)c(C)c1 | -4.6 | 47.1* | -12.0 | 0.7 | 1.8 | -9.9
O=C(CN1CCOCC1)NNc1c2ccccc2nc2ccccc12 | -1.8 | -0.5 | -1.5 | 0.2 | x | -45.7
CCS(=O)(=O)N1CCCC(c2nc(-c3cccc(OC)c3)no2)C1 (configuration not stated) | 4.7 | 95.8* | -102.3 | -2.9 | -24.9 | -33.0
O=C(Cn1nc(C(=O)O)c2ccccc2c1=O)Nc1ccccc1C(F)(F)F | -4.2 | x | 10.2 | x | x | -23.6
CC(C)Cc1cc(-c2ccco2)c(C#N)c(N)n1 | -2.3 | 1.4 | 69.8* | -2.2 | -11.7 | -14.6
COc1ccc2ccccc2c1/C=N/Nc1ccc(Cl)c(C(=O)O)c1 | -3.7 | x | -22.3 | x | x | -50.4
CCCS(=O)(=O)N1CCCC(c2nc(-c3ccc(OC)cc3)no2)C1 (configuration not stated) | -2.8 | 4.0 | -6.2 | -2.5 | -8.6 | -5.5
Cc1ccc(C)c(NC(=O)CN(C)C(=O)C2CCN(C(=O)Nc3ccccc3)CC2)c1 | x | x | -4.8 | x | x | x
Cc1cccc(-n2ncc3c(N4CCOCC4)ncnc32)c1 | 2.7 | 11.7 | 77.3* | 8.0 | -66.6 | 42.5
CN(C)CC[n+]1ccc(C(=O)c2ccccc2)cc1 | -0.9 | x | -9.4 | x | x | -13.5
COc1ccc(CCNC(=O)c2ccc(CS(=O)Cc3ccc(Cl)cc3)o2)cc1OC (configuration not stated) | 5.2 | x | 9.6 | x | x | -16.3
O=C1N=C2N(CCN3CCCCC3)c3ccccc3N2/C1=C\c1ccc([N+](=O)[O-])o1 | -4.9 | 1.1 | x | -1.8 | 96.1* | -17.5
Cc1[nH]n(C(N)=S)c(=O)c1N=Nc1cccc(C(F)(F)F)c1 | 1.7 | x | -164.6 | x | x | -139.4
Cc1ccccc1CCN1CCCC(CN(C)C(=O)C(=O)c2ccco2)C1 (configuration not stated) | -1.7 | x | -7.6 | x | x | -28.9
SMILES | IEC-6 tox | BaF3 parental | aSyn UTR inh | Ba/F3 V617F tox | APP transl inh | KLF5 inh
CCN(CC)C(=O)CSc1nc2cc(S(=O)(=O)N3CCOCC3)ccc2n1CC | -1.6 | x | 8.9 | x | x | -25.7
O=C(NC(CSCc1ccccc1)C(=O)N/N=C/c1ccc(O)cc1O)c1ccc([N+](=O)[O-])cc1 (configuration not stated) | 19.9 | 9.4 | 83.7* | 7.5 | 49.5* | 32.7
COc1ccc(C(=O)NC(=S)NNC(=O)c2cnccn2)cc1OC | -0.7 | 6.2 | 90.5* | -3.7 | 20.2 | -13.2
Cc1nn(C)c(C)c1/C=C(/C(=O)C(C)(C)C)n1cncn1 | -4.3 | -4.2 | 88.9* | -6.6 | x | -5.7
COc1ccc(C=C2C(=O)c3ccccc3C2=O)cc1O | 12.4 | 3.0 | -4.2 | -1.2 | -8.9 | -17.5
CC(=O)Nc1ccc(Nc2nc(-c3cc4ccccc4oc3=O)cs2)cc1 | 4.3 | x | -449.4 | x | x | -170.1
CC1Cc2ccccc2N1C1=CC(=O)CCC1 (configuration not stated) | 3.3 | 65.8* | -17.7 | 54.1* | -35.8 | -14.5
CCCCCCC(=O)Nc1ccc(C(=O)N2CCCC2)cc1 | -0.9 | 4.4 | 23.0 | -3.3 | 11.6 | -0.4
CC(=O)n1cc(Nc2ccccc2C(=O)O)c2ccccc21 | 2.6 | 1.4 | 33.0 | -2.3 | -7.3 | -5.0
Cc1ccc(C2(O)CN(c3ccccc3)C3=[N+]2CCS3)cc1 (configuration not stated) | 1.7 | 22.7 | -12.2 | 6.2 | -21.5 | -16.2
O=C(COc1ccc(-n2cnnn2)cc1)NC1CCCCC1 | 0.7 | 1.3 | 6.9 | 0.5 | 74.3* | -26.3
O=C(/C=C/c1cccc(OCc2ccccc2)c1)c1cccnc1 | 3.6 | 2.4 | 4.3 | -3.2 | 87.2* | -8.2
CC1CCc2nc(NC(=O)C3COc4ccccc4O3)sc2C1 (configuration not stated) | 2.7 | 9.7 | 63.1* | 1.7 | -167.8 | -26.0
CCC1COCCS(=O)(=O)N1Cc1ccc(F)cc1 (configuration not stated) | -5.8 | x | 13.4 | x | x | -26.4
Cc1cc(NCc2ccccn2)n2nc(C)c(-c3ccc(Cl)cc3)c2n1 | 12.2 | 0.0 | x | -0.9 | x | -5.9
Cc1ccc(C(=O)Nc2ccc3c(c2)OCCO3)cc1 | 3.3 | x | 89.0* | x | x | 48.0
CCc1ccc(-c2nc(CSCC(=O)N3CCN(c4ccccn4)CC3)c(C)o2)cc1 | -2.9 | 3.5 | 81.6* | 2.3 | 13.7 | 7.5
COc1cc(/C=C/C(=O)O)ccc1O | x | x | -7.8 | x | x | x
COc1ccc(S(=O)(=O)N2CCc3ccccc32)cc1C(=O)NCCc1ccccn1 | -2.7 | 5.6 | 11.0 | 0.0 | 20.2 | -0.5
CN1CCN(c2ccc([N+](=O)[O-])cc2C(=O)c2ccc(Br)cc2)CC1 | 5.5 | 2.2 | 67.4* | -2.2 | 69.3* | -4.4
CC(C)(C)c1nnc(N/N=C/c2cc(Br)ccc2O)n(N)c1=O | -3.1 | 0.9 | 115.5* | -0.2 | 80.5* | 9.0
Cc1ccc(-n2c(-c3ccc(Cl)cc3)c[n+]3c2CCC3)cc1 | -6.0 | 65.0* | -3.8 | 69.0* | x | 4.4
CC(=O)OCc1nc2sc(C)c(C)c2c(=O)[nH]1 | 1.8 | -0.7 | -1.3 | -3.9 | 59.0* | -26.2
